# Tests used:
# Conditions in all cases: concentration: 1 μM, replicates: in singlicate; n = 1
# PKAC-alpha = tested on: T1, PKAC-alpha
# T1 construct: gene PRKACA
# PKAC-beta = tested on: T2, PKAC-beta
# T2 construct: gene PRKACB
# PKMYT1 = tested on: PKMYT1
# PKN1 = tested on: PKN1
# PKN2 = tested on: PKN2
# PLK1 = tested on: PLK1
# PLK2 = tested on: PLK2
# PLK3 = tested on: PLK3
# PLK4 = tested on: PLK4
# PRKCD = tested on: PRKCD
# 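Note: KINOMEscan kinase panel screen.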
Compound,%Inh (PKAC-alpha) [%],%Inh (PKAC-beta) [%],%Inh (PKMYT1) [%],%Inh (PKN1) [%],%Inh (PKN2) [%],%Inh (PLK1) [%],%Inh (PLK2) [%],%Inh (PLK3) [%],%Inh (PLK4) [%],%Inh (PRKCD) [%]
Cl.NS(=O)(=O)c1cccc(Nc2cc(-c3ccc(F)cc3)n[nH]2)c1 [GW824645],7,0,0,0,0,0,20,23,10,5
O=C(Nc1ccc2c(c1)OCO2)NC1CCN(c2ccnc(NCc3ccc(F)cc3)n2)CC1 [GSK1379859],12,0,0,0,0,0,0,0,9,7
Nc1ncnc2c1ncn2-c1ccc(Cl)cc1 [AH2635],0,0,0,0,0,0,0,0,0,3
COc1ccc(-c2cc3c(C)nc(N)nc3n([C@H]3CC[C@H](O)CC3)c2=O)cn1,0,0,32,0,10,0,0,0,0,0
O=C(Nc1n[nH]c2nc(-c3ccccc3)c(Cl)cc12)C1CC1 [SB-734909],0,0,16,45,0,24,0,13,29,2
CCCC(=O)Nc1n[nH]c2ncc(-c3cccc4ccccc34)cc12 [SB-642057],0,0,22,19,0,0,0,1,13,0
Cc1cccc(-c2nc(Nc3ccc4c(cnn4C)c3)c3ccccc3n2)n1 [GW876731],0,14,4,55,33,7,0,0,13,5
Cc1cccc(-c2cc(-c3c[nH]nc3-c3ccccn3)ccn2)c1 [GW679395],0,0,1,0,0,0,0,0,0,0
COc1cc2ncn(-c3cc(OCc4ccc(S(C)(=O)=O)cc4)c(C(N)=O)s3)c2cc1OC [GW869979],0,0,0,8,0,98.3,98.9,92.3,3,0
C[C@@H]1CC[C@H](C(=O)NC2CCCCC2)CN1c1cc(-c2ccc3c(N)n[nH]c3c2)nc(N)n1 [GSK2291363],32,18,6,0,0,8,0,0,0,8
CCC(=O)c1c(-c2ccccc2)c2cc(Cl)ccc2c(=O)n1Cc1cc(C(=O)NC2CC2)n(C)n1,0,0,5,0,0,0,2,7,10,8
COc1ccc(CNC(=O)NC2CCN(c3ccnc(Nc4ccc(F)cc4)n3)C2)cc1 (centres unmarked) [GSK1379706],0,0,10,14,0,10,0,0,19,0
CN1C(=O)C(Nc2cc(Cl)c(O)c(Cl)c2)=C(c2ccc(Cl)cc2)C1=O [SB-404321],0,0,0,0,0,0,0,0,0,0
Cn1c(=O)c(F)c(Nc2ccc(I)cc2F)c2c(=O)n(OC[C@H](O)CO)cnc21,10,35,0,0,0,14,0,0,4,4
Fc1cccc(CSc2nnc(-c3ccc4c(c3)CCO4)o2)c1,29,0,24,0,0,0,6,11,21,7
COc1ccc(Nc2nccc(N3CCC(NS(=O)(=O)c4ccc(NC(C)=O)cc4)C3)n2)cc1 (centres unmarked) [GSK1379729],6,0,12,37,2,12,0,0,8,0
Nc1n[nH]c2nnc(-c3ccccc3)c(-c3ccccc3)c12 [GW554060],0,16,0,20,3,8,0,0,0,3

# — PMC5540273 (PLoS ONE, 2017)
